Experimental data from PubChem BioAssay AID624405 (Broad Institute, 2012).
Out of some 1,900 compounds screened, about 250 (13%) were called active. Another 4% or so got no clear call; they are omitted. Not all results are given here. Results with a measured potency or affinity are listed apart. Unmarked numbers belong to inactive results.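 The calls were made as follows: active = fitted curve reaches 40% rescue activity at or below the top valid dose, in every test run; inconclusive = test runs disagree, some active and some inactive; inactive = every run misses the threshold or moves the wrong way.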

Test: suppressors of statin myotoxicity in myotubes, dose response, cell-based, C2C12 myotubes, ATP luminescence, cherry pick (AID 624405);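 also: myotubes are challenged with simvastatin at 10 µM to lower ATP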
Conditions: C2C12 myotubes + simvastatin, 48 h, scaled: DMSO wells 0, geranylgeraniol wells 100; series mostly up to 19.5 µM; rescue activity (ATP increase): at the top concentration

Structure (SMILES) | rescue activity (ATP increase)
C[C@H]1CN([C@@H](C)CO)C(=O)c2cc(C#CC3CC3)cnc2O[C@@H]1CN(C)S(C)(=O)=O | 2.75%
C[C@@H]1CN([C@H](C)CO)C(=O)c2cc(NS(C)(=O)=O)ccc2O[C@@H](C)CCCCO[C@@H]1CN(C)S(=O)(=O)c1ccc(Cl)cc1 | 15.7%
O=c1c2c([nH]c3ccc(Br)cc13)CCCC2 | -17.7%
O=C(CCn1cccc1)NC1CCCc2ccccc21 (centres undefined) | 9.33%
Cc1ccc(CN(C(=O)c2ccco2)C(C(=O)NC2CCCC2)c2ccc(N3CCOCC3)cc2)cc1 (centres undefined) | 0.628%
COc1ccc(NC(=O)Nc2ccc3c(c2)C(=O)N([C@H](C)CO)C[C@H](C)[C@@H](CN(C)Cc2ccc(C(F)(F)F)cc2)OCCCC[C@H](C)O3)cc1 | 14%
Cc1ccc(S(=O)(=O)N(C)C[C@@H]2Oc3c(NC(=O)Nc4ccccc4)cccc3C(=O)N([C@@H](C)CO)C[C@@H]2C)cc1 | 36.3%
Cc1ccc(S(=O)(=O)N(C)C[C@@H]2Oc3c(NC(=O)Nc4ccccc4)cccc3C(=O)N([C@H](C)CO)C[C@@H]2C)cc1 | 33.4%
C[C@@H]1CN([C@H](C)CO)C(=O)c2cccc(NC(=O)Nc3ccccc3)c2O[C@@H]1CN(C)S(=O)(=O)c1ccccc1 | 26.7%
Cc1ccc(S(=O)(=O)N(C)C[C@@H]2Oc3c(NC(=O)Nc4ccccc4)cccc3C(=O)N([C@H](C)CO)C[C@H]2C)cc1 | -25.3%
c1cnc2ccc(C(c3nnnn3C3CCCC3)N3CCN(c4nc5ccccc5s4)CC3)cc2c1 (centres undefined) | 5.08%
CC(C)NC(=O)CN1C(=O)NC(CCc2ccccc2)C1=O (centres undefined) | -27.9%
CCCn1c2c(c(O)c(C(=O)NC)c1=O)CCCC2 | 32.2%
C[C@H]1CN([C@@H](C)CO)S(=O)(=O)c2ccc(C#CC3CCCCC3)cc2O[C@H]1CN(C)C(=O)Cc1ccncc1 | -18.7%
COc1ccc(S(=O)(=O)N2CCOCC2)cc1NC(=O)CSc1ncccn1 | -4.59%
Cc1c(N=Cc2c(O)n(Cc3ccco3)c(=O)c3ccccc23)c(=O)n(-c2ccccc2)n1C | 27.1%
CCOC(=O)C1CCN(S(=O)(=O)c2nc3nc(C)cc(C)n3n2)CC1 | -11.5%
O=C(NNC(=O)c1ccncc1)Nc1ccc(N=Nc2ccccc2)cc1 | -47.4%
COc1ccc(C#Cc2ccc([C@H]3[C@H]4CN(C(=O)c5ccncc5)CCCCN4[C@H]3CO)cc2)cc1 | 28.5% [at 21 µM]
C[C@@H]1CN([C@@H](C)CO)C(=O)c2cc(NS(=O)(=O)c3cccs3)ccc2O[C@@H]1CN(C)Cc1ccc2c(c1)OCO2 | 31.3%

Structure (SMILES) | rescue activity (ATP increase)
C[C@H]1CN([C@@H](C)CO)C(=O)c2cccc(NS(=O)(=O)c3cccs3)c2O[C@@H]1CN(C)C(=O)Nc1ccc(C(F)(F)F)cc1 | -2.23%
Cc1cccc(OCC(=O)Nc2cc(C)ccc2O)c1 | 23.5%
COc1ccccc1-c1noc(-c2ccncc2)n1 | 8.68%
Cc1ccc(-c2noc(-c3cccs3)n2)cc1 | -4.64%
Cc1ccc(C(=O)OCC(=O)Nc2ccc3c(c2)OCO3)cc1S(=O)(=O)N1CCOCC1 | -31.5%
CCOC(=O)C(C)n1nc(/C=C/c2ccccc2)ccc1=O (centres undefined) | -17.3%
C[C@@H]1CN([C@@H](C)CO)C(=O)Cc2cc(NC(=O)Cc3cn(C)c4ccccc34)ccc2O[C@H]1CN(C)Cc1ccc(Oc2ccccc2)cc1 | 10.6%
O=C(Nc1nc2c(s1)CCCC2)c1ccc(Br)o1 | -45%
C[C@H](CO)N1C[C@H](C)[C@@H](CN(C)S(=O)(=O)c2cn(C)cn2)Oc2ccc(NC(=O)Nc3ccc(C(F)(F)F)cc3)cc2C1=O | 17.3%
C[C@H](CO)N1C[C@H](C)[C@@H](CN(C)S(=O)(=O)c2ccc(Cl)cc2)Oc2c(NC(=O)Nc3ccc(C(F)(F)F)cc3)cccc2C1=O | 1.28%
C[C@H](N)c1nnc(SCC(=O)c2ccc(Cl)cc2)o1 | 19%
CC(C)CC#Cc1cnc2c(c1)C(=O)N([C@@H](C)CO)C[C@@H](C)[C@H](CN(C)S(=O)(=O)c1cccs1)O2 | 0.138%
CCn1c(CSc2nc(C)cc(C)n2)nnc1SCC(=O)Nc1nc(-c2ccccc2)cs1 | -15.7%
COc1ccc(S(=O)(=O)Nc2cccc3c2O[C@H](CN(C)S(=O)(=O)c2ccc(Cl)cc2)[C@H](C)CN([C@@H](C)CO)C3=O)cc1 | 23%
CCOc1ccccc1C(=O)n1nc(C)cc1C | 26.2%
CCOC(=O)Cn1c(=O)c2c(nc3n2CCN3Cc2ccccc2)n(C)c1=O | 40.9%
CCCCOC(=O)Cn1c(=O)c2c(nc3n2CCCCN3c2ccc(C)cc2)n(C)c1=O | -4.89%
O=C1c2ccccc2C(=O)N1CCC1=CCCCC1 | -38.2%
C[C@@H]1CN([C@H](C)CO)C(=O)c2cccc(NS(=O)(=O)c3cccs3)c2O[C@@H]1CN(C)S(=O)(=O)c1cccs1 | 16.3%
